Test results as given in PubChem BioAssay (NCI).
This is part of a sample that, as a whole, favours compounds with a hit. Of some 83,000 tested, about 20% had one in any assay.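 Percent growth is the endpoint: 0 to 100 indicates growth inhibition (40 means 60% inhibition), 0 means no net growth, and negative values indicate cell death.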 A number with no mark means an inactive call. Active and inactive are the calls of the source. The calls were made as follows: active = growth percent below 10; inactive = the rest.

Columns and labels:
Test in all cases: NCI-60 one-dose screen, 48 h (100 = growth as untreated, 0 = no growth, -100 = all killed)
Details in all cases: 10 µM unless noted
HCT-15 colon = test system: HCT-15 colon
HT29 colon = test system: HT29 colon
SNB-75 CNS = test system: SNB-75 CNS
SNB-19 CNS = test system: SNB-19 CNS
U251 CNS = test system: U251 CNS
PC-3 prostate = test system: PC-3 prostate
SK-MEL-5 melanoma = test system: SK-MEL-5 melanoma
UACC-62 melanoma = test system: UACC-62 melanoma
LOX IMVI melanoma = test system: LOX IMVI melanoma
SK-MEL-28 melanoma = test system: SK-MEL-28 melanoma
SK-MEL-2 melanoma = test system: SK-MEL-2 melanoma
EKVX NSCLC = test system: EKVX NSCLC
SN12C renal = test system: SN12C renal
UO-31 renal = test system: UO-31 renal
TK-10 renal = test system: TK-10 renal
ACHN renal = test system: ACHN renal
CAKI-1 renal = test system: CAKI-1 renal
A498 renal = test system: A498 renal
CCRF-CEM leukemia = test system: CCRF-CEM leukemia
MOLT-4 leukemia = test system: MOLT-4 leukemia

Structure (SMILES) | growth (HCT-15 colon) | growth (HT29 colon) | growth (SNB-75 CNS) | growth (SNB-19 CNS) | growth (U251 CNS) | growth (PC-3 prostate) | growth (SK-MEL-5 melanoma) | growth (UACC-62 melanoma) | growth (LOX IMVI melanoma) | growth (SK-MEL-28 melanoma) | growth (SK-MEL-2 melanoma) | growth (EKVX NSCLC) | growth (SN12C renal) | growth (UO-31 renal) | growth (TK-10 renal) | growth (ACHN renal) | growth (CAKI-1 renal) | growth (A498 renal) | growth (CCRF-CEM leukemia) | growth (MOLT-4 leukemia)
CCC12CCC[N+]3([O-])CCC4(C(=Nc5ccccc54)C(O)(C(=O)OC)C1)C23 (stereo not given) | 108% | 98.3% | 92.7% | 102% | 108% | 87.8% | 116% | 103% | 100% | 94.5% | 121% | 101% | 99.9% | 87.6% | 113% | 102% | 103% | 108% | 99.9% | 98.2%
CCN(CC)CCCNc1nc2ccccc2c2c(=O)c3cc(Cl)ccc3sc12 | 36.2% | 11.7% | 68.3% | 79.6% | 41.5% | 54.7% | 92.7% | 73.8% | -81.2% (active) | 84.3% | 108% | 79.1% | 66.9% | 33.8% | 68.7% | 47.3% | 23% | 41.4% | 11.7% | 5.32% (active)
O=C(Nc1ccc(OS(=O)(=O)c2ccc(F)cc2)cc1)c1ccc(Cl)cc1 | 89.9% | 80.1% | 114% | 99.4% | 100% | 91.8% | 90.8% | 96% | 98.7% | 107% | 90.6% | 101% | 95.7% | 92.5% | 95.6% | 103% | 105% | 82.9% | 98.7% | 89.1%
CCCCn1c(-c2ccc(-c3nc(-c4ccc(Cl)cc4)no3)cc2)nc(-c2ccccc2)c1-c1ccccc1 | 77.2% | 90.2% | 80.5% | 83.5% | 87% | 70.4% | 97.9% | 71.5% | 31.3% | 90.8% | 103% | -93.7% (active) | 83.2% | -5.33% (active) | 126% | 60.3% | 82.4% | 89.1% | 69.7% | 65.6%
COc1cccc(Cc2cc(-c3ccccc3)nn(CC(=O)c3ccccc3)c2=O)c1 | 20.2% | 36.6% | 50.9% | 58% | 37.1% | 41.4% | 39.4% | 45.9% | 11.8% | 73.2% | 85.4% | 65.1% | 59.3% | 65.1% | 72.1% | 52% | 59.6% | 52.1% | 39.1% | 22.7%
CNC(=O)c1cc(-n2ccc3cc(NC(=O)c4ccc(N5CCOCC5)c(C(F)(F)F)c4)ccc32)ccn1 | 43.2% | 25.1% | 85.9% | 81.1% | 50.3% | 18% | 24.6% | 38.7% | 36.1% | 82.2% | 91.1% | 83.9% | 64.3% | 50.2% | 86.8% | 61.5% | 63.6% | 25.9% | 30.1% | 34.6%
CCCC1CCC(O)(C(C)(O)C(=O)NC2C(=O)N3NCCCC3C(=O)N(O)C(C)C(=O)N3NCCCC3C(=O)N3NCC(O)CC3C(=O)NC(C)C(=O)OC2C(C)C)OC1CC (stereo not given) | -64.1% (active) | -55.6% (active) | -83% (active) | -81.5% (active) | -74.2% (active) | -86% (active) | -97.3% (active) | -71.8% (active) | -72.9% (active) | -99.3% (active) | -43.7% (active) | -63.4% (active) | -67.9% (active) | 0.226% (active) | -85.3% (active) | -68.1% (active) | -82.6% (active) | -95.5% (active) | -84.5% (active) | -82.7% (active)
CCOc1cccc(NC2=C(Br)C(=O)C(C)=C(C)C2=O)c1 | 98.6% | 107% | 56.3% | 94% | 97.3% | 73.8% | 89% | 81.5% | 26% | 104% | 95.5% | 92.4% | 85% | 71.7% | 155% | 85.8% | 96% | 109% | 3.35% (active) | 2.57% (active)
NS(=O)(=O)c1ccc(-n2nc(-c3ccc(Cl)cc3)c3ccccc3c2=O)cc1 | 94.5% | 97.1% | 79.2% | 85.6% | 103% | 75.3% | 90.3% | 89.2% | 83.6% | 117% | 110% | 82.5% | 93.4% | 52.6% | 152% | 94.8% | 95.9% | 123% | 70.3% | 59.5%
O=S(=O)(Nc1ccc(-c2nc(-c3cccc(OCCN4CCOCC4)c3)c(-c3ccnc(Br)c3)[nH]2)cc1)c1ccccc1 | 8.1% (active) | 2.67% (active) | 6.55% (active) | 48.2% | 35.2% | 15.9% | 37.5% | 28.7% | 3.47% (active) | 38.7% | 24.8% | 50.2% | 51.5% | 20.5% | 48.2% | 27.1% | 28.2% | 53% | 15.1% | 8.11% (active)
Clc1ccc(C(/C=C/c2sc(Cl)nc2Cl)=N/Nc2cc(Cl)cc(Cl)c2)cc1 | 105% | 103% | 101% | 96.4% | 101% | 96.7% | 103% | 88.6% | 98.4% | 105% | 106% | 103% | 100% | 83% | 119% | 102% | 98.2% | 101% | 94.5% | 96.6%
Cc1nc2nc(SCC(=O)O)[nH]c2c(=O)[nH]1 | 103% | 96.8% | 110% | 92.5% | 96.8% | 96.6% | 100% | 96.4% | 95.3% | 106% | 96% | 108% | 100% | 92.2% | 101% | 110% | 99.2% | 81.5% | 97.2% | 103%
Cc1c(C(=O)/C=C/Nc2c(Cl)cc(S(N)(=O)=O)cc2Cl)sc2nc3ccccc3n12 | 105% | 108% | 93.6% | 99.3% | 107% | 104% | 104% | 101% | 97.3% | 103% | 109% | 106% | 102% | 89.2% | 111% | 99% | 98.5% | 101% | 102% | 106%
O=C1CCC/C=C\C[C@H]2C=CC(=O)/C2=C/C[C@H](CCc2cccc(C(F)(F)F)c2)O1 | -10.8% (active) | -31.9% (active) | 15.2% | -17.1% (active) | -93% (active) | -20.7% (active) | -82.8% (active) | -45.9% (active) | -72.6% (active) | -39.5% (active) | -57.2% (active) | -47.6% (active) | -37.9% (active) | -95.5% (active) | -68.9% (active) | -85.1% (active) | 12.5% | -79.7% (active) | 4.33% (active) | -18.6% (active)
